Assay results as given in PubChem BioAssay AID1159580 (chemical genetic matrix, 2015).
The whole screen tested about 5,500 compounds, of which about 2,000 (36%) were called active. Inconclusive results (about 18%) are left out. No stated cut-off is given here; in the data, active means normalized growth mostly below about 0.91 (no sharp cut-off); inconclusive means no clear call, values can overlap the other calls; inactive means mostly above about 0.92. This is one part of the list.

Experiment: chemical genetic growth profiling, strain panel (AID 1159580);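 further: tested at 20 µM; growth read once vehicle control cultures reached saturation at 30 °C; 1 = growth at the plate median or of vehicle wells; lower values mean less growth of the strain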
Conditions: S. cerevisiae deletion strains, growth OD

Measured: normalized growth

C[N+](C)(C)CC#CCOC(=O)Nc1cccc(Cl)c1
inactive: locus YAL040C, strain CLN3, hits give low values 0.998 | locus YDR363W, strain ESC2, hits give low values 0.987 | locus YER002W, strain NOP16, hits give low values 0.99 | locus YJR075W, strain HOC1, hits give low values 0.952 | locus YMR263W, strain SAP30, hits give low values 0.953 | locus YMR307W, strain GAS1, hits give low values 0.985 | locus YNL128W, strain TEP1, hits give low values 0.966 | locus YNL153C, strain GIM3, hits give low values 0.998 | locus YNL175C, strain NOP13, hits give low values 0.984 | locus YNL197C, strain WHI3, hits give low values 0.973 | locus YNL224C, strain SQS1, hits give low values 0.993 | locus YOR083W, strain WHI5 (second series), hits give low values 0.954 | locus YPL241C, strain CIN2, hits give low values 0.998

CC(C)OC(=O)Nc1cc(Cl)cc(Cl)c1
inactive: locus YAR019C, strain CDC15, hits give low values 0.971 | locus YBL105C, strain PKC1, hits give low values 0.97 | locus YBR135W, strain CKS1, hits give low values 0.964 | locus YBR136W, strain MEC1, hits give low values 0.986 | locus YBR160W, strain CDC28, hits give low values 0.981 | locus YDL017W, strain CDC7, hits give low values 0.974 | locus YDL028C, strain MPS1, hits give low values 0.996 | locus YDL101C, strain DUN1, hits give low values 0.972 | locus YDL108W, strain KIN28, hits give low values 0.98 | locus YDL132W, strain cdc53, hits give low values 0.953 | locus YDL214C, strain PRR2, hits give low values 0.864 | locus YDR052C, strain DBF4, hits give low values 0.993 | locus YDR054C, strain cdc34, hits give low values 0.939 | locus YDR226W, strain ADK1, hits give low values 0.982 | locus YDR477W, strain SNF1, hits give low values 0.873 | locus YER123W, strain YCK3, hits give low values 0.845 | locus YER133W, strain GLC7, hits give low values 0.764 | locus YFL009W, strain cdc4, hits give low values 0.96 | locus YFL029C, strain CAK1, hits give low values 0.972 | locus YFR003C, strain YPI1, hits give low values 0.972 | locus YFR019W, strain FAB1, hits give low values 0.966 | locus YFR028C, strain CDC14, hits give low values 0.985 | locus YGR040W, strain KSS1, hits give low values 0.838 | locus YGR052W, strain FMP48, hits give low values 0.822 | locus YGR092W, strain DBF2, hits give low values 0.765 | locus YHR079C, strain IRE1, hits give low values 0.754 | locus YHR082C, strain KSP1, hits give low values 0.988 | locus YHR205W, strain SCH9, hits give low values 0.777 | locus YIL147C, strain SLN1, hits give low values 0.987 | locus YJL095W, strain BCK1, hits give low values 0.716 | locus YJL128C, strain PBS2, hits give low values 0.899 | locus YJL157C, strain FAR1, hits give low values 0.902 | locus YJR016C, strain ILV3, hits give low values 0.957 | locus YJR066W, strain TOR1 (second series), hits give low values 0.883 | locus YJR066W, strain TOR1, hits give low values 0.99 | locus YKL048C, strain ELM1, hits give low values 0.864 | locus YKL067W, strain YNK1, hits give low values 0.857 | locus YKL101W, strain HSL1, hits give low values 0.888 | locus YKL193C, strain SDS22, hits give low values 0.97 | locus YKL203C, strain TOR2, hits give low values 0.944 | locus YLR133W, strain CKI1, hits give low values 0.915 | locus YLR403W, strain SFP1, hits give low values 0.853 | locus YML070W, strain DAK1, hits give low values 0.848 | locus YMR001C, strain CDC5, hits give low values 0.985 | locus YMR205C, strain PFK2 (second series), hits give low values 0.898 | locus YMR277W, strain FCP1, hits give low values 0.939 | locus YNL006W, strain LST8, hits give low values 0.968 | locus YNL020C, strain ARK1, hits give low values 0.9 | locus YNL161W, strain CBK1, hits give low values 0.969 | locus YNL183C, strain NPR1, hits give low values 0.707 | locus YNL207W, strain RIO2, hits give low values 0.975 | locus YNL222W, strain SSU72, hits give low values 0.978 | locus YNL307C, strain MCK1 (second series), hits give low values 0.868 | locus YOL078W, strain AVO1, hits give low values 0.974 | locus YOL136C, strain PFK27, hits give low values 0.849 | locus YOR061W, strain CKA2, hits give low values 0.875 | locus YOR119C, strain RIO1, hits give low values 0.85 | locus YOR231W, strain MKK1, hits give low values 0.729 | locus YOR329C, strain SCD5, hits give low values 0.976 | locus YPL031C, strain PHO85, hits give low values 0.756 | locus YPL153C, strain RAD53, hits give low values 0.8 | locus YPL204W, strain HRR25, hits give low values 0.791 | locus YPL209C, strain IPL1, hits give low values 0.973 | locus YPR025C, strain CCL1, hits give low values 0.978 | locus YPR106W, strain ISR1, hits give low values 0.959 | locus YPR111W, strain DBF20, hits give low values 0.948 | strain NNK1, hits give low values 0.963 | strain TSCII, hits give low values 0.967
active: locus YLR113W, strain HOG1, hits give low values 0.479 | locus YPL256C, strain CLN2, hits give low values 0.682
